Reference: the supplement of paper PMC11732987, “Enantioselective OTUD7B fragment discovery through chemoproteomics screening and high-throughput optimisation” (Communications Chemistry, 2025)

Assays:
Assay in all cases: log2 ratio of Biotin-Ahx-Ub-VS probe labelling (fragment/DMSO); higher = less target engagement (more negative = stronger competition), active = hit call of the paper (q ≤ 0.05, log2 ratio ≤ -1)
Settings in all cases: compound concentration: 200 uM; treatment time: 3 h
USP19 = target: T1, USP19 (UniProt O94966)
T1 sequence (whole entry): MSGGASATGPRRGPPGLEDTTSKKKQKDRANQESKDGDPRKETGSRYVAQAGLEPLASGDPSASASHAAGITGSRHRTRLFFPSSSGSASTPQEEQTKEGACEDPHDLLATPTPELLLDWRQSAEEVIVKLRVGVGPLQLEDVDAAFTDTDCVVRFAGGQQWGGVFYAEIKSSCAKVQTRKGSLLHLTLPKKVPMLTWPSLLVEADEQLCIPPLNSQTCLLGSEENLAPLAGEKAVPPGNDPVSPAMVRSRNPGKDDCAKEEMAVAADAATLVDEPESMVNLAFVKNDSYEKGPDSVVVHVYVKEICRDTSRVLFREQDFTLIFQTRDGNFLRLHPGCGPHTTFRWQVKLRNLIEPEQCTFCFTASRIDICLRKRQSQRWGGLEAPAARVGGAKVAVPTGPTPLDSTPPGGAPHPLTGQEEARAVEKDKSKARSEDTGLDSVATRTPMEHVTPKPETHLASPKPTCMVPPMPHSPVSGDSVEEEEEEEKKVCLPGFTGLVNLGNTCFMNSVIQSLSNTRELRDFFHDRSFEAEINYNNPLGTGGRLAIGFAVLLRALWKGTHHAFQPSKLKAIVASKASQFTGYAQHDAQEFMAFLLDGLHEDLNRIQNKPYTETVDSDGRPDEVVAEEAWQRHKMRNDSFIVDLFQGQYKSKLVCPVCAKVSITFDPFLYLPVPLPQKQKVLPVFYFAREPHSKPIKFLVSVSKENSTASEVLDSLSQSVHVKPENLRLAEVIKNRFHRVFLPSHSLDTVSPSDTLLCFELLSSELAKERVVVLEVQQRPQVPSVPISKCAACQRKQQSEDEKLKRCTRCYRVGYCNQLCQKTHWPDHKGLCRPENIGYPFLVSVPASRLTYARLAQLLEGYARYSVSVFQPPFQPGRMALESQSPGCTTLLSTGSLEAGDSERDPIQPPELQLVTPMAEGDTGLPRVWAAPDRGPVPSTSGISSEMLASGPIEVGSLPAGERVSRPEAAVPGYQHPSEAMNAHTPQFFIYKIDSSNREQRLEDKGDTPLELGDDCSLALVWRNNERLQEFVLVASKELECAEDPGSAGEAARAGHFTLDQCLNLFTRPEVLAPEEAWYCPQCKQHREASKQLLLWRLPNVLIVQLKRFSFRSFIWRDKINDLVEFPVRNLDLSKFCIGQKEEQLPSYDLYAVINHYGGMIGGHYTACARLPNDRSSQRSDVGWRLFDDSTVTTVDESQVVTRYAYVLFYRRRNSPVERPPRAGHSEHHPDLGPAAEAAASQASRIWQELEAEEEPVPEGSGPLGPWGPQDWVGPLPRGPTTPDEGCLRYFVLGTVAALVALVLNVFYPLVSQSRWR
How it was run: (§1)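 Each value is an average log2 ratio of fragment to vehicle, tested by unpaired t-test. The underlying Spectronaut label-free quantities were global-median-normalised, and only proteins with ≥2 unique peptides were included. Triplicate HEK293T lysate samples (495 µg) were exposed to fragment at 200 µM or vehicle for 3 h, then to Biotin-Ahx-Ub-VS at 0.5 µM final for 1 h, before NeutrAvidin enrichment of labelled DUBs, LysC and trypsin digestion, and diaPASEF LC-MS/MS.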

USP24 = USP24 (UniProt Q9UPU5)
Sequence of USP24 (Q9UPU5 whole entry): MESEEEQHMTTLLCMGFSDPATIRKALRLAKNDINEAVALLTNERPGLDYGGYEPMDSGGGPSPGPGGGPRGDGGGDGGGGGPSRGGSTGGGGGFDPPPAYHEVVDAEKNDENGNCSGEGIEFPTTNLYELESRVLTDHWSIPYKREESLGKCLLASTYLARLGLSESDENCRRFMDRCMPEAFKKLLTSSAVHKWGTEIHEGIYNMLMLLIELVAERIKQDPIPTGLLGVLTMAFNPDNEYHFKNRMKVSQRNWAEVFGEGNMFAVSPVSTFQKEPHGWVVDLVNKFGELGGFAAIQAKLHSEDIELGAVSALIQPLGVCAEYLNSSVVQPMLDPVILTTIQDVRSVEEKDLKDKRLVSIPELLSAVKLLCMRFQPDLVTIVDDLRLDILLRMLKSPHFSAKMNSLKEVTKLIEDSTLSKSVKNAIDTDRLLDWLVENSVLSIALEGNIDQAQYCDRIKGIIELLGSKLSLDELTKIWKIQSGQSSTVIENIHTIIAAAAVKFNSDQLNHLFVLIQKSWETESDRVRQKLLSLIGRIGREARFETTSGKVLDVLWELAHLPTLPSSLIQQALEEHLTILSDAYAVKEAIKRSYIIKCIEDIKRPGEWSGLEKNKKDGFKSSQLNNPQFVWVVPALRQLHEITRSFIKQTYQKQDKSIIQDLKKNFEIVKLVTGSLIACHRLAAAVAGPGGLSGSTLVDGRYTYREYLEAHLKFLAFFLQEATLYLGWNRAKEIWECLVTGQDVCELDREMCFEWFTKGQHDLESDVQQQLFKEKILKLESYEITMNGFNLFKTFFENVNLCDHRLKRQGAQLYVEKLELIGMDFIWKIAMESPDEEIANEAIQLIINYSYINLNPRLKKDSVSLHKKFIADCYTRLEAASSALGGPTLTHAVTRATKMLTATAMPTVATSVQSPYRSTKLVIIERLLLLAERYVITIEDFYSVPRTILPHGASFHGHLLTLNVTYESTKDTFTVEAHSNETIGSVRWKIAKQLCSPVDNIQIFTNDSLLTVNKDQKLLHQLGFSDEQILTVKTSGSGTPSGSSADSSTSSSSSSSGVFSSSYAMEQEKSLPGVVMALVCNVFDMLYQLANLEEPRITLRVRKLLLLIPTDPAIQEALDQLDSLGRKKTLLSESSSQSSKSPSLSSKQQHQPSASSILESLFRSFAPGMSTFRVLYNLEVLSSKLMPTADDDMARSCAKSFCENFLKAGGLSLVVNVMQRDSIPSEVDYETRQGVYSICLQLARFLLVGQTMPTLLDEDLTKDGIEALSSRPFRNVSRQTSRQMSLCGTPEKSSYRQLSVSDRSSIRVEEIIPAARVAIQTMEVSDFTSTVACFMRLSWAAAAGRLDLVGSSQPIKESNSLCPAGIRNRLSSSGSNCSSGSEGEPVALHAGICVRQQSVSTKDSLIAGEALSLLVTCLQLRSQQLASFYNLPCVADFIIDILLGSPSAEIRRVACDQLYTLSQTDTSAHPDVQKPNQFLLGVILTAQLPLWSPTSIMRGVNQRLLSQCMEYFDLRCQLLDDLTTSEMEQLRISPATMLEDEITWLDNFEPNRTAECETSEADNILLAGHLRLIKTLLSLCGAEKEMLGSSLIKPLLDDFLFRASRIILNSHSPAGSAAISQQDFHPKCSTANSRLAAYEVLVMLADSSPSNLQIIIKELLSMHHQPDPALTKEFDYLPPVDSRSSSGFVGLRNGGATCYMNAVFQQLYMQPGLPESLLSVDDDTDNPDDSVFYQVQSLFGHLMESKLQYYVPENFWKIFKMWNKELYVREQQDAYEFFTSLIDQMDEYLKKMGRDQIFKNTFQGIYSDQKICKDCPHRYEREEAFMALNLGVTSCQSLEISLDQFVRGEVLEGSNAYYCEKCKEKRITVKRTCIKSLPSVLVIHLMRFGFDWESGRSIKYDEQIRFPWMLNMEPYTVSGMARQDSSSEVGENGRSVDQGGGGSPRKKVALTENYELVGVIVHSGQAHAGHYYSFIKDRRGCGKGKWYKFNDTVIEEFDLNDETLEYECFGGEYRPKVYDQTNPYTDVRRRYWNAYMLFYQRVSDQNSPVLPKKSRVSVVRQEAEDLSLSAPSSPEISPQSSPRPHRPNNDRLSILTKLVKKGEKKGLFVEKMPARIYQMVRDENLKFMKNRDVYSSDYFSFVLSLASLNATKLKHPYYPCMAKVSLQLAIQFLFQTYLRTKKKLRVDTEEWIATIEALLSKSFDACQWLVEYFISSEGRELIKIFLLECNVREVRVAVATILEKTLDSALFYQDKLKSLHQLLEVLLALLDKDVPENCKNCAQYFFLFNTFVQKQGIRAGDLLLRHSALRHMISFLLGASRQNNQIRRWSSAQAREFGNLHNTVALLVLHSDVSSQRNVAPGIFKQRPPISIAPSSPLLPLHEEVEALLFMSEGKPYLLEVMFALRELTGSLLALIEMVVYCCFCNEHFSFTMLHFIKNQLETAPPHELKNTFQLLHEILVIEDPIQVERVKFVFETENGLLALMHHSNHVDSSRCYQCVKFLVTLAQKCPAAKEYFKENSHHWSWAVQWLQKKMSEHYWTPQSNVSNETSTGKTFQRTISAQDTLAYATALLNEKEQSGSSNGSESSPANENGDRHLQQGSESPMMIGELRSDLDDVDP
How it was run: as §1

USP25 = target: T2, USP25 (UniProt Q9UHP3)
T2 sequence (whole entry): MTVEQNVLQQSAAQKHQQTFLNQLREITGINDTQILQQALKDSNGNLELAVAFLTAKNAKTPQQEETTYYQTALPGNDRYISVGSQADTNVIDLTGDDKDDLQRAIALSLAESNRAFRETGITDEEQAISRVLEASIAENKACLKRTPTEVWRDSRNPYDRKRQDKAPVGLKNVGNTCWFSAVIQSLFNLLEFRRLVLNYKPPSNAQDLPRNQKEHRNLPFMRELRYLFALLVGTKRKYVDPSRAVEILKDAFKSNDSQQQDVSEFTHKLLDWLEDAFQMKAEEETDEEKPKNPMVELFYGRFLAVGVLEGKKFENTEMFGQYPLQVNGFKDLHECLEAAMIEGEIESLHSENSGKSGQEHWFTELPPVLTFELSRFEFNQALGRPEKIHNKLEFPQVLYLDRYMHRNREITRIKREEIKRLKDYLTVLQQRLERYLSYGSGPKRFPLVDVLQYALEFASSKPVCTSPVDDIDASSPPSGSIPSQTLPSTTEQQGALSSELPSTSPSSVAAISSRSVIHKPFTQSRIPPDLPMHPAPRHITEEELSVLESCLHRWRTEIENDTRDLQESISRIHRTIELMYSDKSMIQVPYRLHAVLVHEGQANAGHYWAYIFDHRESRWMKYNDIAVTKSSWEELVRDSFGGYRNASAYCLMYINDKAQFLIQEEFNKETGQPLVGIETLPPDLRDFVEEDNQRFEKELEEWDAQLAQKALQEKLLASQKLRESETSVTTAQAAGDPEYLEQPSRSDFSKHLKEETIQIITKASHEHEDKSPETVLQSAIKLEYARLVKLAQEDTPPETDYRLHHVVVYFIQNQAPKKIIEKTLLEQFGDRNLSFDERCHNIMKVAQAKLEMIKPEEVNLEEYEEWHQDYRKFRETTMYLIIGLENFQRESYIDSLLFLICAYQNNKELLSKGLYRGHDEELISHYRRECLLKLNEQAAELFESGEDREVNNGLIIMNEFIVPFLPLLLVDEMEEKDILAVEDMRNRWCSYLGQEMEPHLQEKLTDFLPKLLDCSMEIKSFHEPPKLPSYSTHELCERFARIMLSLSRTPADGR
How it was run: as §1

USP28 = target: T3, USP28 (UniProt Q96RU2)
T3 sequence (whole entry): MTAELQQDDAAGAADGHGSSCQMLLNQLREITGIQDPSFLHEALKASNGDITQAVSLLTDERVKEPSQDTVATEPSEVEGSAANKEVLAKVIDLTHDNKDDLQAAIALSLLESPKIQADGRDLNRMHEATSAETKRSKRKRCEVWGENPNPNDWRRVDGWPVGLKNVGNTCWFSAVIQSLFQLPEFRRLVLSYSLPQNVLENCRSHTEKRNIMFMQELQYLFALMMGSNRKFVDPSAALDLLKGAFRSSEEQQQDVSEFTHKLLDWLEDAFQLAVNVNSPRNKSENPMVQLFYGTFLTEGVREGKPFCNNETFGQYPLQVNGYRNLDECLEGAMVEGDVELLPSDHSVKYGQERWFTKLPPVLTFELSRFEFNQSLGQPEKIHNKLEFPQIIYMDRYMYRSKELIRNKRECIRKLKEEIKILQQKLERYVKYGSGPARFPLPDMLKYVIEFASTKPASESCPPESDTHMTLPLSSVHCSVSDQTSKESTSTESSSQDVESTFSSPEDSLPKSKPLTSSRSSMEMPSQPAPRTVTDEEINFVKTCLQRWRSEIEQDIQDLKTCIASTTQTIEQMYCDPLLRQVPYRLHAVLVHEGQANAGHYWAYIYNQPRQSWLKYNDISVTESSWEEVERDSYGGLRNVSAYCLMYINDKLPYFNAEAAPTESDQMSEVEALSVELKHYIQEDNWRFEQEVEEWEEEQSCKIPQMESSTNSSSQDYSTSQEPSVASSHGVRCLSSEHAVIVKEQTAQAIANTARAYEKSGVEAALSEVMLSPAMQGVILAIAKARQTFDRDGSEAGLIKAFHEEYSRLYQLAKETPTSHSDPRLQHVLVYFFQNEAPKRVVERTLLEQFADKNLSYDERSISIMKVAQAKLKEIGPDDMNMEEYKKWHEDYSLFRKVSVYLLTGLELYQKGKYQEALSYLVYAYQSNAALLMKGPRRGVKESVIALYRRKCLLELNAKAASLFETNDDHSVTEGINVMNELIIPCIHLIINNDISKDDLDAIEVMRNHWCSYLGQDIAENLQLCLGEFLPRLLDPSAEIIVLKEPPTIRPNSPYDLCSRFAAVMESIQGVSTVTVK
How it was run: as §1

Measured: log2 ratio of Biotin-Ahx-Ub-VS probe labelling

Cc1ccc(N(C(=O)CCl)C2C=CS(=O)(=O)C2)cc1 (centres undefined)
inactive: USP19 0.0392 | USP24 -0.681 | USP25 0.0868 | USP28 -0.13
